CYP2C19 activ: human CYP2C19 activators, primary screen, biochemical, luminescence. recombinant CYP2C19, luciferin-H EGE luminescence; stronger effect = higher value; 0 = fully inhibited enzyme, 1 = untreated enzyme. activation factor at 5 µM. 96,000 tested, under 10 active;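 active means activation factor of at least 2 at 5 µM in the primary screen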;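 further: 0 = wells with 2.5 mM tranylcypromine and 1 = vehicle-only wells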
Target sequence (P33261 whole entry, looked up): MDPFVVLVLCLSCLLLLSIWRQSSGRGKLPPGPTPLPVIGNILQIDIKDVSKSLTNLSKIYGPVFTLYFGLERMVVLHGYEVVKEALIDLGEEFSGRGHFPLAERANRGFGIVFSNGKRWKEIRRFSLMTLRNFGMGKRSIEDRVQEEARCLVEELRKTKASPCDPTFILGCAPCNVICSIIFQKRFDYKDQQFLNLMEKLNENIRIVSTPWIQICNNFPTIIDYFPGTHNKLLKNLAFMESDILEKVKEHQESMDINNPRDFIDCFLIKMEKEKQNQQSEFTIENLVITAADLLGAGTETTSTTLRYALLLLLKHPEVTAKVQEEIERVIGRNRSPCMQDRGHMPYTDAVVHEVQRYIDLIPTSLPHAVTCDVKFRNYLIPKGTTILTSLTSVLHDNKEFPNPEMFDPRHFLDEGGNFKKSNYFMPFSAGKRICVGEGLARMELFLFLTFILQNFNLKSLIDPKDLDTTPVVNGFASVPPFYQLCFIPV
CYP2C9 inh: blockers of cytochrome P450 2C9 activity – biochemical, luminescence, ADME assay, primary screen | AID 777, 2007 | P11712 | hit rate 20% among 96,000 | CYP2C9 Supersomes, luciferin-H conversion | inhibition, % at 5 µM;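 active means blocking of liver enzyme CYP2C9 beyond about 50% at 5 µM, limit read from the data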
Cav32 inh: Cav3.2 calcium influx blockers – cell-based, Fluo-4 calcium fluorescence, FDSS, MLSMR library, primary screen. Cav3.2-expressing cells; stronger effect = lower value. B-score at 10 µM. hit rate 4% among 100,000. Voltage-dependent T-type calcium channel subunit alpha-1H (Homo sapiens), O95180;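 active means single-dose well whose peak fluorescence ratio is a statistical outlier from its plate by either plate-standardised score or position-corrected B-score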
CYP2C9 act: human CYP2C9 activators, primary screen, biochemical, luminescence | Cytochrome P450 2C9 (Homo sapiens), P11712 | recombinant CYP2C9, luciferin-H conversion; stronger effect = higher value; factor 1 = untreated enzyme, 0 = blocked | activation factor at 5 µM | hit rate 1.4% among 96,000 | AID 1024, 2008;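 active means activation factor of 2 or more for CYP2C9 at a 5 µM dose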;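 further: 0 = sulfaphenazole-blocked wells and 1 = vehicle-only wells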
CYP2C19 inh: blockers of cytochrome P450 2C19 activity – biochemical, luminescence, ADME assay, primary screen | P33261 | CYP2C19 Supersomes, luciferin-H EGE luminescence, 30 min | hit rate 21% among 96,000 | AID 778, 2007 | inhibition, % at 5 µM;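 active means CYP2C19 inhibition above a set limit at 5 µM in the primary screen, cut at about 50% in these data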;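 further: plate controls were negative control wells for no effect and 2.5 mM tranylcypromine positive control for full effect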
* marks the source's active call; other numbers are inactive results; nt = no result given. Hits are enriched below; roughly 27% of the tested compounds scored in any of these assays.

SMILES	CYP2C19 activ	CYP2C9 inh	Cav32 inh	CYP2C9 act	CYP2C19 inh
COCCNC(=O)C(OC(=O)CC1Sc2ccccc2NC1=O)c1ccncc1 (stereo not given)	0.2	87*	0.46	0.1	83*
COc1cc(CNn2cnnc2)ccc1OCC(=O)NC(C)(C)C	1.1	-6	-1	1.1	-11
Cc1cc(C)c(S(=O)(=O)n2cnc3ccccc32)c(C)c1	1.1	-15	0.62	1.1	-8
Cc1ccccc1NC(=O)CC1SC(=NC2CCCCC2)NC1=O (stereo not given)	1	67*	-0.62	0.3	1
COc1ccc(S(=O)(=O)N(Cc2ccccc2)Cc2nc(-c3ccccc3)no2)cc1	0.1	92*	-5.5*	0.1	87*
CC(NCc1ccc(N(C)C)cc1)C1CC2CCC1C2 (stereo not given)	0.1	7	1.1	0.9	86*
COc1ccc(C2C(C#N)=C(N)Oc3cc(C)n(Cc4ccncc4)c(=O)c32)cc1 (stereo not given)	0.4	72*	2.2	0.3	62*
O=C(NNC(=O)c1ccccc1Br)c1ccc(Cl)c(Cl)c1	0.8	-123	-0.00021	2.2*	24
Cc1ccc(NC(=O)COC(=O)C2CC2C)c(S(=O)(=O)N2CCCCC2)c1 (stereo not given)	0.3	51*	-1	0.5	74*
CCCC(CCC)C(=O)Nc1c[nH]c(=O)[nH]c1=O	1.1	-21	0.22	1.2	-14
CCN(C(=O)Cc1c(C(=O)O)[nH]c2ccccc12)c1cc(OC)ccc1OC	1.2	14	nt	0.9	-18
CC1(C)Cc2c(C#N)c(N3CCOCC3)nc(-c3ccccc3)c2CO1	nt	nt	-1.5	nt	nt
CC(C)Cn1c(Cc2ccccc2)n[nH]c1=S	0.6	-23	-0.47	1.2	40
O=C1CC(c2cccs2)c2cc3c(cc2N1)OCCO3 (stereo not given)	0.3	71*	-0.53	0.3	68*
C=C(C)CN1C(=O)C(O)(CC(=O)c2ccc3c(c2)OCCO3)c2ccccc21 (stereo not given)	0.2	40	-1.1	0.6	82*
CC(=O)OCCN(Cc1ccccc1)Cc1ccc2c(c1)OCO2	0	84*	0.68	0.2	99*
COc1ccc(-c2cc(N)n(S(=O)(=O)c3c(F)c(F)c(F)c(F)c3F)n2)cc1OC	0.4	83*	-1.4	0.2	59*
COc1ccc(N2CCN(C(=O)CN(Cc3ccc(Cl)cc3)S(C)(=O)=O)CC2)cc1	0.8	-2	-4.6*	1	21
CCOc1ccc(C(=O)N2CCCN(C(=O)c3ccc(OCC)cc3)CC2)cc1	0.7	61*	1.4	0.4	30
Cc1ccc(C)c(OCCCC(=O)O)c1	1	-1	0.9	1	4
O=S(=O)(c1ccccc1)c1nc(-c2ccccc2Cl)oc1NCCN1CCOCC1	0.6	77*	0.23	0.2	36
O=C(Nc1c(Cl)cc(Cl)cc1-c1nc2ccccc2s1)c1ccc(Br)o1	0.9	55*	-2.8	0.4	11
Cc1cc(C(=O)NCc2cccs2)no1	1	-5	0.15	1	1
COc1nc(-c2ccccc2)cc(C(F)(F)F)n1	1	19	-0.45	0.8	-3
CCn1cc(C(=O)NCCCN2CCC(C)CC2)c2cc(OC)c(OC)cc2c1=O	1	1	nt	1	-2
SMILES	CYP2C19 activ	CYP2C9 inh	Cav32 inh	CYP2C9 act	CYP2C19 inh
Cc1nc2c(-c3ccc(F)cc3)c(C)nn2c(C)c1CCC(=O)N1CCN(c2ccccc2)CC1	0.5	56*	-0.52	0.4	50*
COc1ccc(CSc2nnc(Cc3sc(-c4ccccc4)nc3-c3ccccc3)o2)cc1	0.9	67*	-5.2*	0.3	6
COc1ccc(Cl)c(N2CCN(CCCNC(=O)Nc3ccc(C)cc3)CC2)c1	0.5	-28	nt	1.3	49
COc1cc(NC(=O)C2CCC(CNc3c(N4CCC(C)CC4)c(=O)c3=O)CC2)cc(OC)c1 (stereo not given)	0.7	51*	-0.28	0.5	33
CCCCOc1ccc(C2CC(=O)NC2=O)cc1 (stereo not given)	0.6	2	-0.83	1	44
CN(C)c1ccc(NC(=O)CSc2nc3ccccc3c(=O)n2C2CCCCC2)cc1	0.8	69*	-1.6	0.3	24
CC1CCN(Cc2ccc(-c3nn[nH]n3)cc2)CC1	1.1	-24	-0.39	1.2	-11
O=C(NC1(C(F)(F)F)NC(=O)N(Cc2ccccc2)C1=O)c1cccs1 (stereo not given)	nt	nt	2	nt	nt
O=C1CCCCCN1CSc1nc2ccccc2s1	0.7	-16	-2.1	1.2	34
O=C(Cn1c(=O)n(CCCCC(=O)NC2CCCC2)c(=O)c2ccccc21)NCCC1=CCCCC1	0.9	6	-0.45	0.9	6
COc1ccc(C(=O)Nc2cc3c(cc2C#N)OCO3)cc1S(=O)(=O)N1CCN(C)CC1	1	12	0.45	0.9	4
Cc1nc(SCC(=O)c2ccc(F)cc2)n[nH]1	0.4	71*	0.45	0.3	58*
CCOc1ccc(S(=O)(=O)Nc2nc3ccccc3nc2N2CCN(C)CC2)cc1	0.8	56*	1.2	0.4	18
C=CCn1c(=N)n(CC(=O)OCC)c2ccccc21	1	5	nt	1	4
CCOC(=O)c1sc2ncn(CC(=O)N(CC)CC)c(=O)c2c1C	0.9	19	0.99	0.8	10
COc1ccccc1NC(=O)CN1CCN(CC(=O)Nc2ccc(F)cc2)CC1	0.1	26	0.88	0.7	88*
O=c1cc2c(nn1Cc1ccccc1Cl)-c1ccccc1CC2	0	94*	-2.7	0.1	95*
CCC1CCCCN1C(=O)CSc1nc2c([nH]c3ccccc32)c(=O)n1C (stereo not given)	nt	nt	-0.38	nt	nt
Cc1nc(CC(=O)Nc2nc(-c3ccccc3)cs2)cs1	0.5	33	-1.6	0.7	52*
O=C(NNC(=O)c1ccccc1-n1cccc1)c1ccc(Cl)c(Cl)c1	0.5	-49	0.51	1.5	50*
O=C(OCCN1C(=O)c2ccccc2C1=O)c1ccco1	nt	nt	-0.093	nt	nt
COc1ccc(S(=O)(=O)Nc2cc(Cl)ccc2OC)cc1	0	38	-1.9	0.6	99*
O=C(CN(Cc1ccco1)C(=O)CNS(=O)(=O)c1ccccc1)NCc1ccccc1	0.4	27	-0.0042	0.7	61*
CCCCCC1CC(=O)N(Cc2ccc(Cl)cc2)C(=O)N1 (stereo not given)	0.6	-37	-2	1.4	40
CCOC(=O)Nc1cc(C(=O)OC)ccc1C	0.5	20	0.97	0.8	46
SMILES	CYP2C19 activ	CYP2C9 inh	Cav32 inh	CYP2C9 act	CYP2C19 inh
CC(C)(C)NC(=O)c1sccc1C(=O)O	nt	nt	-0.99	nt	nt
CCOC(=O)c1c(N2C(=O)C=CC2=O)sc(C)c1C	0.9	19	0.012	0.8	9
O=[N+]([O-])c1ccccc1NCCNc1ncc(C(F)(F)F)cc1Cl	1.1	0	0.16	1	-9
CCC(=O)c1cc2c(cc1NC(=O)C(C)C)OCCO2	0.9	24	-1.1	0.8	12
COc1cc(C(=O)COC(=O)CNC(=O)C2CCCCC2)cc(OC)c1OC	0.7	12	-0.009	0.9	26
CC(C)(C)[C@H]1C=C(C(=O)NC2CC2)O[C@@H](OCCCCO)C1	nt	nt	0.26	nt	nt

Screens (PubChem)
